Results: PubChem BioAssay AID2662 (National Center for Advancing Translational Sciences (NCATS), 2010)
The whole screen tested about 290,000 compounds, of which about 110 (0.038%) were called active. Another 3% or so got no clear call; they are omitted. Only a selection was taken, and actives are over-represented in it overall. Values without a mark were called inactive. The call rests on the fitted dose curve; in most records, active means well fitted inhibition curve with a large enough effect in the polarisation, with a control signal flat (not every such curve was filed as active); inconclusive means small, poorly fitted or top-dose-only effect, or effect the other way, or a change in a side signal; inactive means no such curve, though single readings can be large or run the other way; the % refers to the polarisation.

These molecules were tested against Histone-lysine N-methyltransferase 2A (Homo sapiens) (UniProt Q03164) (assay: qHTS Fluorescence Polarization Assay for Inhibitors of MLL CXXC domain - DNA interaction). Details: MLL-CXXC / FITC-HOXA9 DNA fluorescence polarization; series mostly up to 115 µM; activity change, negative = inhibition: at the top concentration.
Sequence of Histone-lysine N-methyltransferase 2A (Homo sapiens) (Q03164 whole entry, looked up, the tested form may be a part): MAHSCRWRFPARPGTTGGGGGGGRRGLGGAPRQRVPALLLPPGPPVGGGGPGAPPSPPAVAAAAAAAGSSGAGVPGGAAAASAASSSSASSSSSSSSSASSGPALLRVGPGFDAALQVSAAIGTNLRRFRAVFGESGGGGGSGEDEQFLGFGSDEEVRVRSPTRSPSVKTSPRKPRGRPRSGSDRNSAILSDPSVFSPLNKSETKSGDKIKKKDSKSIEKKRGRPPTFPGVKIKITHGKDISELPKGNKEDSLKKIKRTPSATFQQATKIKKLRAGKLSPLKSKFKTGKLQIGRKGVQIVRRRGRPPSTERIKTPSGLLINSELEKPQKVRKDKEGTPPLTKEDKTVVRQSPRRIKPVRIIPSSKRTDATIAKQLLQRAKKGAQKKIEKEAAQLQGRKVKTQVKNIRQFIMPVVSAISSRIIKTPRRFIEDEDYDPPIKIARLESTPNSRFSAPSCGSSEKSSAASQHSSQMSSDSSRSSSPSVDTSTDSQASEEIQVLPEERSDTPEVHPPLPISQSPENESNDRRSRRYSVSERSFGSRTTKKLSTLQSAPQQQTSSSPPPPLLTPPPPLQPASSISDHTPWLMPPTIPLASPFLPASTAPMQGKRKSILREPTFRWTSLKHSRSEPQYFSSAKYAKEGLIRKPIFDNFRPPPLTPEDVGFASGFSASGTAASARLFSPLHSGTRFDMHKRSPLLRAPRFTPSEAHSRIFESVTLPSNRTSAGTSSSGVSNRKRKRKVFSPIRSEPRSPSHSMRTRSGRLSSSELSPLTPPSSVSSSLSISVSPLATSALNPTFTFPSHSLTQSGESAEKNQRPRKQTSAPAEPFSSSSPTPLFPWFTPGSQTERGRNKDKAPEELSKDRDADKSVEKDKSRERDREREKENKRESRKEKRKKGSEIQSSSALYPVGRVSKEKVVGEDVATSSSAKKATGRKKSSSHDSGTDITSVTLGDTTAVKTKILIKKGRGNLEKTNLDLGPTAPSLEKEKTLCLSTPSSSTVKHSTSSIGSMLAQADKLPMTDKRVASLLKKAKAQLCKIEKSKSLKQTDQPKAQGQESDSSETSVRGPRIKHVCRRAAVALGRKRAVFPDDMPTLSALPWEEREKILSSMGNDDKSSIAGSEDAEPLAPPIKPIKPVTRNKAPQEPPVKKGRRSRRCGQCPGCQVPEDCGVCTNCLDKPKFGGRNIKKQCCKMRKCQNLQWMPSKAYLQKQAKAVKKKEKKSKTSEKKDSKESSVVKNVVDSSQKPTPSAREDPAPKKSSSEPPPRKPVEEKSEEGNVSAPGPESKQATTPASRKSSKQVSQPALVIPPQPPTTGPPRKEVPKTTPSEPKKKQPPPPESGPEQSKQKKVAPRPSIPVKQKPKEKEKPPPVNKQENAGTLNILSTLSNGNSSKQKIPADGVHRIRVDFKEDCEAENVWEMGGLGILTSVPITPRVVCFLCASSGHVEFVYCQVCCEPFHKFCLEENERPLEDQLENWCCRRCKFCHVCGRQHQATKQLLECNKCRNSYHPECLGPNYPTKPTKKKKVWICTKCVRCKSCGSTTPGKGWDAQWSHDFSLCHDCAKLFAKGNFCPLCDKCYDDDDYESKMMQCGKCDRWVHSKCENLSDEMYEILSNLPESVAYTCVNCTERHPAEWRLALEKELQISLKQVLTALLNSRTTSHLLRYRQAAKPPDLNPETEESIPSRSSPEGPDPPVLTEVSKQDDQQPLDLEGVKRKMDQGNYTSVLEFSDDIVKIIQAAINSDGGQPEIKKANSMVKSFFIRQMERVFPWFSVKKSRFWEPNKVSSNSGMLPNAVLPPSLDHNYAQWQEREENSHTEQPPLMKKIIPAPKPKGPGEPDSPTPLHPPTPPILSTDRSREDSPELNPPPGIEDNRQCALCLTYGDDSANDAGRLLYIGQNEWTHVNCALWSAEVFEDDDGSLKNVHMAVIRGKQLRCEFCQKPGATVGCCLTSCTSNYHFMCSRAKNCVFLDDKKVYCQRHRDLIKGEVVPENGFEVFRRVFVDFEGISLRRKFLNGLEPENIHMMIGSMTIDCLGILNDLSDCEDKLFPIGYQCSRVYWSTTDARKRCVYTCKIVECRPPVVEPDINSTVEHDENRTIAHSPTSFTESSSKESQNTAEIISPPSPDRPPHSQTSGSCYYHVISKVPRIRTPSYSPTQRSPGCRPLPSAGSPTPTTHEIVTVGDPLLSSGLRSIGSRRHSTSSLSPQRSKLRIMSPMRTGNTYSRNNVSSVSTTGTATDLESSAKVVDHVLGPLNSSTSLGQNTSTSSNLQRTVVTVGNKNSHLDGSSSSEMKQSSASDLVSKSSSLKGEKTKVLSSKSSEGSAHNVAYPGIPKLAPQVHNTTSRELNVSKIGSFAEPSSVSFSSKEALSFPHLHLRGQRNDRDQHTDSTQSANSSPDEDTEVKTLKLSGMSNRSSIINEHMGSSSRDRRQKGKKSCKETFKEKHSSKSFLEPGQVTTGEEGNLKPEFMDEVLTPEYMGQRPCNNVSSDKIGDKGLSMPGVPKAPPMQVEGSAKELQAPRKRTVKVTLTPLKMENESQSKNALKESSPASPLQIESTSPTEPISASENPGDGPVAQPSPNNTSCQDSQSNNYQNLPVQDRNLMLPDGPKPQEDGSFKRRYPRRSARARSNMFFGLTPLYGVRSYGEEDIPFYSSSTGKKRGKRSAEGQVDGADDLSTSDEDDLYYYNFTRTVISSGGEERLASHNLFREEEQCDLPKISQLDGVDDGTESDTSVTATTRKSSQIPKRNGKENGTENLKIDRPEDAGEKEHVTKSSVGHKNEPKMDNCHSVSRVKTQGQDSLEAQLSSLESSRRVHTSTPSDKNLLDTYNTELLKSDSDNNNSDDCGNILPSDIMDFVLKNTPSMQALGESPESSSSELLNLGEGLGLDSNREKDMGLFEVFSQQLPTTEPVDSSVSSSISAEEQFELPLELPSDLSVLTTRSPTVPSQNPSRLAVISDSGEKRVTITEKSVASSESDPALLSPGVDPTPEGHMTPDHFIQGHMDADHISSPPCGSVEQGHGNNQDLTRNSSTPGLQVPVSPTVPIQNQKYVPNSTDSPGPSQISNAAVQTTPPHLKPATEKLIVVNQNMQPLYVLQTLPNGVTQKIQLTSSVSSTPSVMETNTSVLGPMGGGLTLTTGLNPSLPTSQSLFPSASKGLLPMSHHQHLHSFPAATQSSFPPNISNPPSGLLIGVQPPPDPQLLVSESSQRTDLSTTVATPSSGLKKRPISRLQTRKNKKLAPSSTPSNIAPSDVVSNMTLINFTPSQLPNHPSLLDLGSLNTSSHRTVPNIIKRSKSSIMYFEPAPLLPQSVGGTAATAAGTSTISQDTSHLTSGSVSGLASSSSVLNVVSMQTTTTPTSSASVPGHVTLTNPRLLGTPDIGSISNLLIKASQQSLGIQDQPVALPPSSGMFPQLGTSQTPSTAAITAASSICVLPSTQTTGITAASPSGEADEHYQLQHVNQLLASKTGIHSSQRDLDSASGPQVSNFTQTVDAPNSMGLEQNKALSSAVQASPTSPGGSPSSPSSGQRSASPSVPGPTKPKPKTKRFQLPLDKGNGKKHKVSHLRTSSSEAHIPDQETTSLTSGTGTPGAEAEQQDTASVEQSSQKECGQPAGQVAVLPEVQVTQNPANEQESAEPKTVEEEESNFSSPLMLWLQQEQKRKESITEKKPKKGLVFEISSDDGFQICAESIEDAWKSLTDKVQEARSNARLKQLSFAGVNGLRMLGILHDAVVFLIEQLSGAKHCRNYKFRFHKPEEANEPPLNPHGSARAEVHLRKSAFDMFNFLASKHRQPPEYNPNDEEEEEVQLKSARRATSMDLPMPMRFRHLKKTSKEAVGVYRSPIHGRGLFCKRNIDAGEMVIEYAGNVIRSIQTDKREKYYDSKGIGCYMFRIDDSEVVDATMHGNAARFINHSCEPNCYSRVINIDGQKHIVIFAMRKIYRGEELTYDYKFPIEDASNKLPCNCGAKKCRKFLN
How it was run: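 Steps: dispense CXXC domain solution (7 uM) → pin compounds or unlabeled HOX-A9 DNA control → 5 min ambient → add FLSN-HOX-A9 solution (50 nM) → spin → 30 min ambient → fluorescence polarization. Tris pH 7.5/NaCl/DTT/BSA buffer.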
Potency means the concentration at half of the fitted maximal effect.

SMILES	activity change, negative = inhibition [%]	Potency
CC(=O)Nc1ccc(C(=O)N(C2=NC(C)CS2)c2ccc(Cl)cc2)cc1 (stereo not given)	-7.05	–
C[C@H](NC(=O)C1CCN(S(=O)(=O)c2ccccc2)CC1)C(=O)NCc1ccccc1	-1.11	–
CCCCc1nc2cc(C(=O)NCCc3cnn(C)c3)ccc2o1	8.7	–
Cc1ccc(/C=C2/SC(=S)N(CCC(=O)NCCCN3CCOCC3)C2=O)cc1	-11.8	–
O=C(NC(=S)Nc1ccc(Cl)c(C(=O)O)c1)c1cncc(Br)c1	12.4	–
COc1ccc2cc(S(=O)(=O)Nc3ccccn3)ccc2c1	0.793	–
CC(=O)NC(Cc1c[nH]c2ccccc12)C(=O)NCCc1ccccc1 (stereo not given)	4.26	–
C[C@H](C(=O)CC(=O)OC(C)(C)C)[C@H](O)c1ccc(C(F)(F)F)cc1	5.01	–
CC(C)(O)c1ccccc1CC[C@H](SCC1(CC(=O)O)CC1)c1cccc(/C=C/c2ccc3ccc(Cl)cc3n2)c1	-8.6	–
Cc1c(S(=O)(=O)N2CC(C)CC(C)C2)c(=O)n(C)c(=O)n1C (stereo not given)	17.4	–
COc1ccc(C)cc1N(C(=O)Cn1nnc(-c2ccc(C)o2)n1)C(C(=O)NC1CCCC1)c1ccncc1 (stereo not given)	-1.23	–
Cc1ccc(S(=O)(=O)N/N=C(\c2ccccc2)C2CC2)cc1	-5.98	–
COc1ccccc1CCNC(=O)c1c(C)nn(CC(C)C)c1Cl	–	inactive
Cc1c(CNCCc2ccccc2)c(C(=O)O)c(C)n1-c1ccccc1	-4.55	–
COc1ccc(C)cc1Nc1nc(C)nc2c1oc1ccccc12	15.3	–
CCCNC(=O)c1ccc(N2CCC3(CC2)CC(c2ccc(Cl)cc2)=NO3)c([N+](=O)[O-])c1	1.09	–
O=C(NCc1ccncc1)C1CCN(C(=O)c2cccc(Cl)c2)CC1	7.78	–
COCCCN1C(=O)C(=O)/C(=C(/O)c2ccc(S(=O)(=O)N3CCOCC3)cc2)C1c1ccc(F)cc1 (stereo not given)	-6.08	–
Cc1cccn2c(=O)c3cc(C(=O)NCCN4CCOCC4)c(=N)n(Cc4cccnc4)c3nc12	2.89	–
Cn1c(N2CCOCC2)c(C=O)c2ccccc21	-5.67	–
CC(C)c1ccc(/C=C2\NC(=O)NC2=O)cc1	1.65	–
CCn1nc(C)c(CNC(=O)C2CCC(=O)N(Cc3cccc(F)c3)C2)c1C (stereo not given)	0.542	–

SMILES	activity change, negative = inhibition [%]	Potency
COc1cccc(CN(C)CC2CCCN(CCc3ccc(Cl)cc3)C2)c1OC (stereo not given)	-12.2	–
Cc1cn([C@H]2CC(F)[C@@H](CO)O2)c(=O)[nH]c1=O (stereo not given in full)	-6.09	–
COc1cc(C)c(C)cc1S(=O)(=O)N1CCCc2ccccc21	1.1	–
Cc1cccc(CN2CCC(n3nccc3NC(=O)c3ccccc3C)CC2)n1	0.021	–
COc1cc(/C=C2/C(=O)NN(c3ccc(F)cc3)C2=O)cc([N+](=O)[O-])c1O	–	20 µM (active)
Cc1csc(NC(=O)CSc2nc(=O)cc(N)n2-c2ccc(F)cc2)n1	1.97	–
O=C(CCn1nnc2ccccc21)OCC(=O)c1ccc([N+](=O)[O-])cc1	-0.286	–
CSc1ccccc1OCc1cc(C(=O)N2C[C@H]3CC[C@H]2C3)no1	4.47	–
O=C(NCCCn1ccnc1)c1cc(Br)c(Br)s1	1.28	–
CN1C(=O)[C@H]2[C@@H](C3CC3)N3C(=O)CN(Cc4ccccc4)C(=O)[C@@]3(C)[C@H]2C1=O	-2.11	–
COC(=O)c1ccc(CNC(=O)C2CCC(=O)N(Cc3cccc(F)c3)C2)cc1 (stereo not given)	4.84	–
CCOC(CNC(=O)C(=O)NCC(c1ccco1)N1CCN(c2ccc(OC)cc2)CC1)OCC (stereo not given)	-8.29	–
O=C(NCCCNC(=O)c1ccccc1Cl)c1cnccn1	1.34	–
COc1ccc(S(=O)(=O)/N=C2\C=C(NS(=O)(=O)c3ccccc3)C(=O)c3ccccc32)cc1	–	25.1 µM (active)
Cc1nn(C)c(Cl)c1CN1CCC(Oc2ccc(C(=O)N3CCCC3)cc2)CC1	4.04	–
Cc1cccc(C)c1-n1c(C)cc(/C=C2\C(=O)NN(c3ccccc3)C2=O)c1C	-14.4	–
Cc1cccc(NS(=O)(=O)c2ccc([N+](=O)[O-])cc2)n1	0.441	–
CC1CCC(NS(=O)(=O)c2ccc3c(c2)CC(=O)N3)CC1 (stereo not given)	5.85	–
NC(=O)C(=O)N/N=C/c1ccc([N+](=O)[O-])o1	-4.71	–
CCOC(=O)Cn1c(O)c(N=NC(=O)CNC(=O)Cc2ccccc2)c2ccccc21	-5.83	–
O=C(O)C(c1ccccc1)N1C(=O)/C(=C\c2ccc(-c3cccc(Cl)c3)o2)SC1=S (stereo not given)	49.4	–
CCOC(=O)c1c(C)[nH]c(C(=O)NCCN2CCOCC2)c1C	6.14	–

SMILES	activity change, negative = inhibition [%]	Potency
O=C1NN(c2ccccc2)C(=O)/C1=C/c1ccc(-c2cccc(C(=O)O)c2)o1	–	20 µM (active)
COc1ccccc1OCC(=O)Nc1c2c(nn1-c1ccc(F)cc1)CS(=O)(=O)C2	-15.3	–
CC(=O)c1nn(-c2cccc(C(F)(F)F)c2)c(=O)[nH]c1=O	48.5	–
CCOc1ccc(S(=O)(=O)N2CCCC(C(=O)N3CCC(C(N)=O)CC3)C2)cc1Cl (stereo not given)	2.08	–
NNC(=O)CSc1nnc(-c2ccccc2)n1-c1ccccc1	6.34	–
CCOC(=O)c1cccc(NC(=O)C2CCN(c3ncnc4c3nc3n4CCCCC3)CC2)c1	1.78	–
O=C1CCC(C(=O)N2CCN(c3ccccc3Cl)CC2)CN1CC1CCCCC1 (stereo not given)	-0.943	–
O=C(NC1CCN(S(=O)(=O)c2ccc(F)cc2)CC1)c1ccccc1	-1.5	–
COc1ccc(CNc2cc(C)cc(C)c2)cc1OC	-3.72	–
Cc1ccc(CN(C)Cc2cc(=O)oc3cc(C)c(Cl)cc23)cc1	15.9	–
COc1cc(/C=C2/C(=O)NN(c3cccc(Cl)c3)C2=O)cc(Br)c1O	-14.9	–
O=C(O)c1ccc(S(=O)(=O)N2CCOCC2)o1	1.09	–
CCC(C)(C)n1nnnc1C(c1ccc(OC)c(OC)c1)N1CCN(C(=O)c2ccco2)CC1 (stereo not given)	4.14	–
Cc1ccc(NC(=O)CSc2nn3c(=O)c(C)nnc3s2)cc1Cl	4.2	–
CCc1nc2nc(C)c(NS(=O)(=O)c3ccc4c(c3)CCCC4)c(=O)n2[nH]1	-9.81	–
O=CN1CCN(C(=O)c2ccc(Br)o2)CC1	6.07	–
Cc1ccc(CNC(=O)C(=O)c2cn(CC(=O)N3CCCC3)c3ccccc23)cc1	1.78	–
O=C(NCCCn1ccnc1)c1cc2c(s1)CCCC2	-5.38	–
Cc1ccc(NS(=O)(=O)c2ccc(-c3coc(C)n3)cc2)c(C)c1	-1.43	–
COCCC(=O)N1CCC(Oc2ccc(C(=O)NCc3ccon3)cc2)CC1	-13.7	–
C#CCOc1ccc(/C=C2/C(=O)NN(c3ccccc3)C2=O)cc1OC	3.2	–
